# Laboratory results reported in PubChem BioAssay.
# Several values for one entry are separate records, joined by “and”; a condition that tells them apart may be missing. Equal entries are not always repeated. Records with an inconclusive call do not appear. Activity calls are given as the source filed them. Unless noted, no stated cut-off is given here; in the data, active means inhibition above about 80%; inactive means the rest.
# How the values were obtained:
# [1] = viability loss in pontine glioma line – cell-based, SU-DIPG-XVII, MIPE5.0, CellTiter-Glo, qHTS, dose response (AID 1347060; cut-off not given, nearly all actives have AC50 up to about 26 µM;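 on AC50: cells exposed to compound for 48 hours before viability readout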); settings: CellTiter-Glo ATP luminescence
# [2] = viability loss in pontine glioma line – cell-based, SU-DIPG-XIII, MIPE4.0, CellTiter-Glo, qHTS, dose response (AID 1347061; cut-off not given, nearly all actives have AC50 up to about 37 µM;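 further: cells exposed to compound for 48 hours before readout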); settings: CellTiter-Glo ATP luminescence
# [3] = viability loss in pontine glioma line – cell-based, JHH-DIPG-1, MIPE4.0, CellTiter-Glo, qHTS, dose response (AID 1347062; cut-off not given, nearly all actives have AC50 up to about 27 µM;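 on AC50: cells exposed to compound for two days before readout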); settings: JHH-DIPG-1 viability, CellTiter-Glo ATP luminescence
# [4] = viability loss in pontine glioma line – cell-based, SU-DIPG-XXV, MIPE5.0, CellTiter-Glo, qHTS, dose response (AID 1347065; cut-off not given, nearly all actives have AC50 up to about 26 µM;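 further: cells exposed to compound for 48 hours before ATP readout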); settings: CellTiter-Glo ATP luminescence
# [5] = viability loss with induced miR-34 in A549 – imaging, A549 dox-inducible miR-34, nuclei and caspase counts, primary screen (AID 1347080;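 active means compounds whose cell count with miR-34 switched on is under 0.7 times the count with it off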); settings: A549 miR-34 inducible, Hoechst nuclei count, 48 h
# [6] = galactose survival enhancers in mitochondrial complex I cybrids – cell-based, galactose medium, ATP luminescence, primary screen (AID 1645843;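 active means z-score of at least 1.8 in each of two replicates, scored against plate mean and spread of sample wells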;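 further: positive z means more ATP and so rescue of galactose-driven cybrid death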); settings: complex I mutant cybrid cells, 72 h, stronger effect = higher value
# [7] = growth inhibition, MDA-MB-436, cell-based, BGB or cisplatin combos, synergistic combos for chromothripsis tumors (AID 1671458; call rule not given here;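 further: cells exposed for 96 hours; 0% = vehicle DMSO and 100% = killing by high DMSO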); settings: MDA-MB-436 breast carcinoma growth inhibition, drug combinations, stronger effect = higher value
# [8] = BT084 cell growth, single and combined drugs, ICGC_MB145, cisplatin and BGB IC40 combos (AID 1671461); settings: BT084 medulloblastoma cells, drug combinations, stronger effect = higher value;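 further: cells exposed to drugs for 96 hours; 0% = vehicle DMSO and 100% = high DMSO full killing control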
# [9] = RCMB18 cell growth, single agent and combined, cisplatin and BGB IC40 combos (AID 1671462); settings: RCMB18 medulloblastoma cells, stronger effect = higher value;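 further: cells exposed to compound for four days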
# [10] = CRL1545 cell growth, single agent and combined, cisplatin and BGB IC20 combos (AID 1671464); settings: CRL1545 osteosarcoma cells, stronger effect = higher value;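 further: cells exposed to compound for 96 hours before readout; 0% = vehicle DMSO and 100% = high DMSO killing control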
# [11] = compounds altering circadian rhythm period length – cell-based, LOPAC library, luminescence reporter (AID 2774; call rule not given here;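 further: values are relative to mean of DMSO wells on each plate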); settings: circadian reporter cells, at 7 µM, actives lie on both sides
# [12] = compounds altering viability of human ES cells (AID 493140; call rule not given here;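 further: cells exposed to compounds for four days before counting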); settings: human embryonic stem cell survival screen; stronger effect = higher value
# [13] = tested on: Hepatitis C virus NS3 helicase; assay: blockers of NS3h binding to ssDNA – biochemical, fluorescence polarization, LOPAC1280 library, primary screen (AID 687035; in the data active means inhibition above about 37%); settings: Purified HCV NS3 helicase, Cy5-dT15 ssDNA binding fluorescence polarization; stronger effect = higher value; concentration not given here
# [14] = compounds altering Cy5-DNA-NS3h complex signal – biochemical, LOPAC1280, artefact control for HCV NS3 helicase inhibitor project (AID 687037; call rule not given here); settings: Cy5-DNA-NS3h complex fluorescence interference counterscreen
# [15] = blockers of cellular phospholipid synthesis – cell-based, LOPAC library, screen 4, primary screen (AID 1347384; call rule not given here); settings: animal cells, phospholipid biosynthesis inhibition screen; at 10 µM
# [16] = viability loss in pontine glioma line – cell-based, SU-DIPG-XIII, MIPE5.0, CellTiter-Glo, qHTS, dose response (AID 1347064; cut-off not given, nearly all actives have AC50 up to about 23 µM); settings: CellTiter-Glo ATP luminescence
# [17] = growth inhibition of DIPG cells – cell-based, MIPE4.0 library, CellTiter-Glo luminescence, qHTS (AID 1347066; cut-off not given, nearly all actives have AC50 up to about 30 µM;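 further: cells exposed to compound for 48 hours before readout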); settings: SU-DIPG-VI viability, CellTiter-Glo ATP luminescence
# [18] = JHH-DIPG-1 glioma cell viability, MIPE5.0 library, CellTiter-Glo luminescence, qHTS (AID 1347067; cut-off not given, nearly all actives have AC50 up to about 26 µM;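 further: cells exposed to compound for 48 hours before readout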); settings: JHH-DIPG-1 glioma viability, CellTiter-Glo ATP luminescence
# [19] = growth inhibition of DIPG cells – cell-based, MIPE5.0 library, qHTS (AID 1347068; cut-off not given, nearly all actives have IC50 up to about 30 µM); settings: SU-DIPG-XXV viability
# [20] = GFP-Q80 aggregate reduction, neuronal-like cells, cell-based, NGF-treated PC12, GFPQ80 (AID 1614); settings: PC12 NGF-treated GFP-polyQ80 inclusion reduction;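 further: lower means fewer inclusions and 0 means no inclusions at all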
# [21] = measured here: BGB combination, at 0.5 µM
# [22] = measured here: BGB combination, at 5 µM
# [23] = measured here: cisplatin combination, at 0.5 µM
# [24] = measured here: cisplatin combination, at 5 µM
# [25] = cisplatin combination, at 0.5 µM
# [26] = measured here: BGB IC40 combination 0.05 uM, at 0.05 µM
# [27] = measured here: BGB IC40 combination, at 0.05 µM
# [28] = measured here: combination with cisplatin, at 0.5 µM
# [29] = measured here: with BGB IC20 combination, at 0.5 µM
# [30] = measured here: with cisplatin IC20 combination, at 0.5 µM
smiles,measurement,setting,value
S=c1nc[nH]c2nc[nH]c12,AC50,[1],1180 nM (active)
same,outcome,[2],inactive
same,AC50,[3],935 nM (active)
same,AC50,[4],5250 nM (active)
same,fold change,"[5]; stronger effect = lower value, cell number ratio, induced over uninduced",0.793 (inactive) and 0.952 (inactive) and 0.815 (inactive)
same,fold change,[5]; measured here: relative caspase fold change +Dox/-Dox,1.23 and 0.341 and 5.81
same,cell count,"[5]; measured here: total cells with miR-34 induction, stronger effect = lower value",5690 and 7180 and 6280
same,cell count,[5]; measured here: total cells without miR-34 induction,7180 and 7540 and 7700
same,z-score,[6],2.91 (active)
same,inhibition,[7]; at 0.5 µM,-2.57% (inactive) and -1.27% (inactive) and 12.1% (inactive)
same,inhibition,[7]; [21],-26.2% and -7.09% and 10.3%
same,inhibition,[7]; [22],19.5% and 16% and 25.5%
same,inhibition,[7]; [23],-2.23% and -7.71% and 3.05%
same,inhibition,[7]; [24],44.5% and 28.1% and 46.1%
same,inhibition,[8]; at 0.5 µM,-23.3% (inactive) and -12% (inactive) and -13.4% (inactive)
same,inhibition,[8]; [25],-28% and -16.1% and -18.3%
same,inhibition,"[8]; cisplatin combination, at 5 µM",-59.7% and -17.4% and -65.5%
same,inhibition,[8]; [26],-9.27% and 73.7% and -6.21%
same,inhibition,"[8]; single agent, at 5 µM",-10.1% and 19.3% and -6.27%
same,inhibition,[9]; at 0.5 µM,0.61% (inactive) and -7.44% (inactive) and -22.1% (inactive)
same,inhibition,"[9]; cisplatin combo, at 5 µM",12.2% and -28% and -29.1%
same,inhibition,[9]; [27],0.705% and 3.13% and 5.02%
same,inhibition,[9]; [28],30% and -22% and -77.2%
same,inhibition,"[9]; single agent, at 5 µM",-40.6% and 41.7% and -25.7%
same,inhibition,[10]; at 0.5 µM,-26.3% (inactive) and -12.8% (inactive) and -43.8% (inactive)
same,inhibition,[10]; [29],-10.8% and -54.5% and -18%
same,inhibition,[10]; [30],-34% and 8.01% and -56.8%
same,inhibition,"[10]; single agent, at 0.05 µM",2.04% and -10.4% and -14.2%
same,inhibition,"[10]; single agent, at 5 µM",33.1% and 21.8% and 31.5%
CCOC(=O)C1=C(C)NC(C)=C(C(=O)OC)C1c1cccc([N+](=O)[O-])c1 (stereo not drawn),period change,[11],0.21 h (inactive)
same,survival,[12],5.33 (inactive)
same,inhibition,[13],-2% (inactive)
same,fluorescence ratio (interference),[14],0.9 (inactive)
same,outcome,[15],inactive
O=C(O)CCCc1ccccc1,z-score,[6],-0.305 (inactive) and -0.05 (inactive) and 0.3 (inactive)
same,inhibition,[7]; at 0.5 µM,-11.5% (inactive)
same,inhibition,[7]; [21],-6.89%
same,inhibition,[7]; [22],-6.08%
same,inhibition,[7]; [23],-24.1%
same,inhibition,[7]; [24],-11.2%
same,inhibition,[8]; at 0.5 µM,-24.2% (inactive)
same,inhibition,[8]; [25],2.11%
same,inhibition,"[8]; cisplatin combination, at 5 µM",-2.13%
same,inhibition,[8]; [26],-5.38%
same,inhibition,"[8]; single agent, at 5 µM",-9.5%
same,inhibition,[9]; at 0.5 µM,-15.3% (inactive)
same,inhibition,"[9]; cisplatin combo, at 5 µM",-6.28%
same,inhibition,[9]; [27],-18%
same,inhibition,[9]; [28],-7.69%
same,inhibition,"[9]; single agent, at 5 µM",28.4%
same,inhibition,[10]; at 0.5 µM,-23.7% (inactive)
same,inhibition,[10]; [29],-4.31%
same,inhibition,[10]; [30],-36.4%
same,inhibition,"[10]; single agent, at 0.05 µM",-12.3%
same,inhibition,"[10]; single agent, at 5 µM",9.33%
CCCc1nc2c(C)cc(-c3nc4ccccc4n3C)cc2n1Cc1ccc(-c2ccccc2C(=O)O)cc1,outcome,[1],inactive
same,outcome,[2],inactive
same,outcome,[3],inactive
same,outcome,[16],inactive
same,outcome,[4],inactive
same,outcome,[17],inactive
same,outcome,[18],inactive
same,outcome,[19],inactive
same,z-score,[6],1.57 (inactive) and -0.14 (inactive)
CC1COc2c(N3CCN(C)CC3)c(F)cc3c(=O)c(C(=O)O)cn1c23 (stereo not drawn),inclusion score,[20],2
same,period change,[11],0.06 h (inactive)
same,survival,[12],10.6 (inactive)
same,inhibition,[13],-6% (inactive)
same,fluorescence ratio (interference),[14],0.9 (inactive)
same,outcome,[1],inactive
same,outcome,[2],inactive
same,outcome,[3],inactive
same,outcome,[16],inactive
same,outcome,[4],inactive
same,outcome,[17],inactive
same,outcome,[18],inactive
same,outcome,[19],inactive
same,outcome,[15],inactive
same,inhibition,[7]; at 0.5 µM,-34.5% (inactive) and -6.74% (inactive) and -3.04% (inactive)
same,inhibition,[7]; [21],-25.6% and -3.95% and -7.27%
same,inhibition,[7]; [22],-17.4% and 1.21% and -4.78%
same,inhibition,[7]; [23],-57.3% and -9.51% and 4.2%
same,inhibition,[7]; [24],-35.2% and 8.53% and -3.87%
same,inhibition,[8]; at 0.5 µM,-33.3% (inactive) and -1.31% (inactive) and 2.04% (inactive)
same,inhibition,[8]; [25],-31.2% and 8.69% and -10.9%
same,inhibition,"[8]; cisplatin combination, at 5 µM",-9.85% and -7.87% and -3.96%
same,inhibition,[8]; [26],-9.27% and 10.9% and 19.9%
same,inhibition,"[8]; single agent, at 5 µM",-20.1% and 7.2% and -8.12%
same,inhibition,[9]; at 0.5 µM,-28.4% (inactive) and -8.12% (inactive) and -0.02% (inactive)
same,inhibition,"[9]; cisplatin combo, at 5 µM",-38.4% and 21.2% and 9.23%
same,inhibition,[9]; [27],-5.79% and 25.7% and 5.62%
same,inhibition,[9]; [28],-28.1% and -3.73% and 27.4%
same,inhibition,"[9]; single agent, at 5 µM",-31.9% and -5.49% and -32%
same,inhibition,[10]; at 0.5 µM,-60% (inactive) and 4.59% (inactive) and -24.8% (inactive)
same,inhibition,[10]; [29],-68.3% and -3.25% and -47.6%
same,inhibition,[10]; [30],-59.4% and 8.51% and -13.4%
same,inhibition,"[10]; single agent, at 0.05 µM",-65.5% and -29.1% and 12%
same,inhibition,"[10]; single agent, at 5 µM",-39.6% and 8.31% and 10.5%
